# Results reported in the supplement of paper PMC12340641.
# Counter-ions that a name gives are not always drawn.
# Columns and labels:
# [1] = molecular target: IKZF1 (dCK*-IKZF1 fusion in HEK293FT) (UniProt Q13422); experiment: inhibition of IKZF1 HTRF signal (DMSO = 0%, pomalidomide 10 uM = 100%); higher = lower IKZF1 protein level; conditions: compound concentration: 5 uM, overnight (~20 h)
# How it was run: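 HEK293FT cells stably expressing a dCK*-IKZF1 fusion (2000/well, 384-well) were treated overnight at 37 °C with 5 μM compound in single wells. They were then lysed 30 min at room temperature, and lysate was incubated overnight with a commercial HTRF total-IKZF1 antibody kit. The time-resolved FRET ratio (665/620 nm) was background-subtracted. Percent inhibition of IKZF1 signal was normalised per plate to vehicle (0%) and a reference degrader (100%).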
# HEK293FT dCK*-only = experiment: relative growth in counter assay (no AraC = 100%, AraC + DMSO = 0%); higher = more growth rescue independent of IKZF1; conditions: compound concentration: 5 uM; AraC concentration: 0.3 uM; overnight pretreatment + 4 days AraC
# How it was run: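 In 384-well plates, 300 HEK293FT cells per well expressing an engineered kinase construct alone got 5 μM compound 2 h after seeding. After overnight at 37 °C, 0.3 μM nucleoside suicide substrate plus medium was applied for 4 days. Counting of Hoechst 33342-stained nuclei by imaging on day 5 was normalised per plate, with 100% for no-substrate wells and 0% for substrate plus vehicle.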
# HEK293FT dCK*-IKZF1 = experiment: relative growth recovery (pomalidomide 10 uM = 100%, DMSO = 0%); higher = more growth rescue (IKZF1 fusion degradation); conditions: compound concentration: 5 uM; AraC concentration: 0.3 uM; overnight pretreatment + 4 days AraC
# How it was run: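 HEK293FT cells stably expressing an engineered deoxycytidine kinase–IKZF1 fusion were seeded at 300 per well in 384-well plates and given 5 μM compound 2 h later. After overnight incubation at 37 °C, a nucleoside suicide substrate at 0.3 μM was added with medium for 4 days, and on day 5 Hoechst 33342-stained nuclei were counted by whole-well imaging. Growth recovery was normalised per plate between a reference degrader and vehicle, set to 100% and 0% respectively, and the values are means of duplicates run on different days.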
# Sequence of IKZF1 (dCK*-IKZF1 fusion in HEK293FT) (Q13422 whole entry, looked up, the tested form may be a part): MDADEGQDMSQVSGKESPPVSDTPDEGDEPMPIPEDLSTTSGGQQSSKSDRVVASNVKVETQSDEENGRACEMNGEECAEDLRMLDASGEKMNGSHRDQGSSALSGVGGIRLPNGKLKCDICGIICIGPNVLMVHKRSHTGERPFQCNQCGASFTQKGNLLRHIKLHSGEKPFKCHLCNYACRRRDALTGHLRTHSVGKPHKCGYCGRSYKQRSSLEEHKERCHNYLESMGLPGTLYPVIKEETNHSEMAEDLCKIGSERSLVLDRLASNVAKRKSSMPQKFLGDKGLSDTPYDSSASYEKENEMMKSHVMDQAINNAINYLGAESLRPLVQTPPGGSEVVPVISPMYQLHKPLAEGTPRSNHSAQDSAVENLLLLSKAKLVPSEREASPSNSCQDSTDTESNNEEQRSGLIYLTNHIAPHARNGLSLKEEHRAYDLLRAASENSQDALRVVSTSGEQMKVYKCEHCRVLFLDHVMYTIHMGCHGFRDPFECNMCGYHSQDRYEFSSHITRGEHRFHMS
Structure (SMILES),inhibition of IKZF1 HTRF signal [1] [%],relative growth in counter assay (HEK293FT dCK*-only) [%],relative growth recovery (HEK293FT dCK*-IKZF1) [%]
Cc1ccc2c(=O)c3ccccc3n(CCCN)c2c1C,-12.2,-35.5,-14.4
CO[C@@]12[C@@H]3NC3CN1C1=C(C(=O)C(N)=C(C)C1=O)[C@@H]2COC(N)=O (stereo not given in full),-1.54,-33.6,-12.9
CCCCC(CC)COc1ccc(-c2nc(-c3ccc(OC)cc3)nc(-c3ccc(OCC(CC)CCCC)cc3O)n2)c(O)c1 (stereo not given),-35.1,12.9,1.75
CN1CCN(CCCN2c3ccccc3Sc3ccc(C(F)(F)F)cc32)CC1 [Trifluoperazine  HCl],-1.13,28.7,3.73
Cc1cccc(C)c1NC(=O)C[N+](C)(C)C,-41.2,0.1,-1.7
CCCCC/N=c1/ccn(Cc2ccccc2)c2ccccc12,-21.7,-2.74,-2.79
O=C1c2ccccc2C(Cc2ccncc2)(Cc2ccncc2)c2ccccc21,-38.8,-4.37,5.88
CCCCCCCCCCCCCCCC[N+](C)(C)C,22.3,-33.4,-11.7
Nc1cccc2c1C(=O)N(C1CCC(=O)NC1=O)C2=O (stereo not given) [Pomalidomide],92.7,2.03,81.4
CCOC(=O)C1=C(C)NC(C)=C(C(=O)OC)C1c1cccc(Cl)c1Cl (stereo not given),18,-9.69,-1.19
